# Laboratory results taken from PMC4336329 (PLoS ONE, 2015).
# The campaign covered roughly 310,000 compounds. About 14,000 (4.5%) showed an effect of 50% or more. The effect is printed as a negative number. The entries come from a sample that favours strong results as a whole.
# Molecular target: human ether-à-go-go-related gene (hERG) potassium channel (human, UniProt Q12809)
# Assay: primary screen, population patch clamp on CHO cells stably expressing hERG; higher = less effect of the substance
# 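Note: peak tail current of the secondary pulse compared with the same well before compound.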
# human ether-à-go-go-related gene (hERG) potassium channel, sequence (Q12809 whole entry, looked up): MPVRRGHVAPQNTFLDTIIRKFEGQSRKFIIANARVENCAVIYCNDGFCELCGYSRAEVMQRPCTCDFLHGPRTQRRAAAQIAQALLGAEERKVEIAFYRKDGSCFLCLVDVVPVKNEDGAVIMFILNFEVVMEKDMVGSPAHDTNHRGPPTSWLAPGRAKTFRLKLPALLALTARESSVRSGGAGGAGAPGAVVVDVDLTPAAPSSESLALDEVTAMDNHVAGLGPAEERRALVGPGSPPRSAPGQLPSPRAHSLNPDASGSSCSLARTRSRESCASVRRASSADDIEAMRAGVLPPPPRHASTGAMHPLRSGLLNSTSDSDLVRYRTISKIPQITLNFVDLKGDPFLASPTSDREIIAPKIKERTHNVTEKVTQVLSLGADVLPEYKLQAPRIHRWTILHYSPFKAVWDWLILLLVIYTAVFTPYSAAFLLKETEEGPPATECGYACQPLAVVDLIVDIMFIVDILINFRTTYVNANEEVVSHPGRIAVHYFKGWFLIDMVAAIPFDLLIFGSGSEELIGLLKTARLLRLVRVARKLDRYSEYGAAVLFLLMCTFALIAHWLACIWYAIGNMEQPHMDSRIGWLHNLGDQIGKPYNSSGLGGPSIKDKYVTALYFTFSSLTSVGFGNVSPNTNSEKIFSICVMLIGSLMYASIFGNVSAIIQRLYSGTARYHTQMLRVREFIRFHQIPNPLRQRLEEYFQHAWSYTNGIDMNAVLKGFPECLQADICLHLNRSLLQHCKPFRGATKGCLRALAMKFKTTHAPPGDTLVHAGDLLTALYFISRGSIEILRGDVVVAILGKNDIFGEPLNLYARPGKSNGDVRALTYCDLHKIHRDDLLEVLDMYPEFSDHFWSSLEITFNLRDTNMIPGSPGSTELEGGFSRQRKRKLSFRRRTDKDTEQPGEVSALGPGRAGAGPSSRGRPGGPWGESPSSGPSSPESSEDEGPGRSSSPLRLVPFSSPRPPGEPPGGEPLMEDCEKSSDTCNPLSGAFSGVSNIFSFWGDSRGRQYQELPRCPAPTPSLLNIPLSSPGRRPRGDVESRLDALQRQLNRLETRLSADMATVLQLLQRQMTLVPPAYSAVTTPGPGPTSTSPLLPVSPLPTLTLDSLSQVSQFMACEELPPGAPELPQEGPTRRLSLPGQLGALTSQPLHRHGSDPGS
row,SMILES,"hERG current change (%, negative = inhibition) at 10uM"
1,CCC(=O)c1ccc(OCC(O)CN2CCN(C(c3ccccc3)c3ccccc3)CC2)cc1 (centres unmarked),-67.2%
2,COc1ccc(CCNC(=O)CSc2nnc3c(n2)[nH]c2ccc(F)cc23)cc1OC,12.8%
3,COC(=O)c1ccc(NC(=O)C[n+]2ccccc2C)cc1.[Cl-],10.1%
4,COc1ccc(NC(=O)CCNS(=O)(=O)c2ccc3c(c2)CCC(=O)N3)cc1,-2.85%
5,COc1ccc(-c2ccc(CNCCCN3CCOCC3)o2)cc1Cl.Cl,6.83%
6,CCOC(=O)CSc1nnc(-c2ccco2)n1-c1ccccc1,-27.6%
7,CCCCn1c(=O)c(CCC(=O)OCC(=O)NC(=O)NCCC(C)C)nc2ccccc21,-9.31%
8,CCCCc1ccc(N=N/C(C(=O)Nc2cc(OC)c(NC(C)=O)cc2OC)=C(/C)O)cc1,14.2%
9,Cc1ccc(Nc2nnc(SCc3ccccc3)s2)cc1,11.9%
10,COc1ccc(N2CCN(C(=S)NCc3ccccc3)CC2)cc1,15.3%
11,O=C(Nc1ccc(N2CCN(Cc3ccccc3)CC2)cc1)c1cccnc1,-14.4%
12,O=C(CN1c2ccccc2Sc2ccccc21)NNC(=O)Nc1cccc(Cl)c1,2.84%
13,CCNC(=O)Nn1c(-c2ccccc2)nc2ccccc2c1=O,22.9%
14,COc1cc(C(C)=O)ccc1OCC(O)CN1CCN(c2ccc(C)cc2C)CC1 (centres unmarked),-58.3%
15,CC1(C)Cc2c(sc(NC(=O)c3ccc(S(=O)(=O)N4CCCC4)cc3)c2C#N)C(C)(C)N1,-8.79%
16,O=C(Nc1cccc(Cl)c1)N1CCOCC1,20%
17,COc1ccc(NC(=O)COC(=O)[C@@H]2CCCN2S(=O)(=O)c2ccccc2F)c(OC)c1,-18.2%
18,COc1ccc(-c2nnc(NC(=O)c3ccc([N+](=O)[O-])o3)o2)c(OC)c1,19.2%
19,CCc1ccc(OCC(=O)NC(=S)Nc2ccc(S(=O)(=O)NC3CCCCC3)cc2)cc1,19.9%
20,COC(=O)C1=C(N)Oc2cc(C)n(CCc3ccccc3)c(=O)c2C1c1cccnc1 (centres unmarked),-25.9%
21,Cc1ccc(-c2sc(-c3ccccc3)nc2CC(=O)Nc2ccccc2F)cc1,6.09%
22,CC(C)OC(=O)CSc1nnc(CNc2ccc(Cl)cc2)n1Cc1ccccc1,-33%
23,O=C(CSc1nnc(-c2ccco2)n1Cc1ccccc1)c1ccc(F)cc1,-45.7%
24,Nc1c(C(=O)c2ccc(Cl)cc2)sc2nc3c(cc12)CCC3,12%
25,COC(C/C=C\[C@@H](O)[C@H](C)OCc1ccccc1)OC,25.7%

row,SMILES,"hERG current change (%, negative = inhibition) at 10uM"
1,CC1(C)CC(=O)CC2(C1)NCC(c1ccccc1)c1c2[nH]c2ccccc12.Cl (centres unmarked),-85.8%
2,CCOC(=O)c1c(-c2ccc(OC)cc2)oc2cc(Br)c(O)cc12,10.4%
3,Cc1ccc(S(=O)(=O)/C(C#N)=C/c2c(N3CCOCC3)nc3c(C)cccn3c2=O)cc1,-56%
4,COc1ccccc1C(=O)NCCOc1ccc(C)c(C)c1,18.5%
5,O/C(=C\c1ccc2ccccc2n1)c1ccc(O)cc1O,4.33%
6,CC(C)(CO)Nc1nc(N2CCCC2)nc(N2CCCC2)n1,-13.8%
7,CC(=O)c1cccc(NC(=O)C(C)OC(=O)CN2C(=O)NC(C)(C)C2=O)c1 (centres unmarked),23.8%
8,CCCCn1c(SCc2cccc([N+](=O)[O-])c2)nc2ccsc2c1=O,10%
9,Cc1nc2ccccc2n1/N=C/c1ccc([N+](=O)[O-])s1,-12.3%
10,Cc1ccc(N(CC(O)CN2CCCC2)S(=O)(=O)c2ccccc2)cc1 (centres unmarked),-68.2%
11,COCCN1CCC(CNCc2cn(-c3cc(C)ccc3C)nc2-c2ccccc2)C1 (centres unmarked),-18%
12,COCCNc1nnc(SCC(=O)Nc2nnc(-c3ccccc3)o2)s1,21.8%
13,O=C(NC1CC1)C1CCN(Cc2cnn(-c3ccccc3)c2-n2cccc2)CC1,-23.5%
14,CC(C)CCOP(N)(=O)Oc1ccccc1Cl (centres unmarked),18.1%
15,C[C@H](CCC(=O)O)[C@H]1CC[C@H]2[C@@H]3[C@H](O)C[C@@H]4C[C@H](O)CC[C@]4(C)[C@H]3CC[C@]12C,13.8%
16,CCCCCCCn1ccc(=N)cc1.I,-14.7%
17,Cc1ccc2nc(C)c(CN3CCN(c4ccc([N+](=O)[O-])cc4Cl)CC3)n2c1,-69.3%
18,CCn1c(SCC(=O)Nc2nc(-c3ccccc3)cs2)nnc1-c1ccccc1O,-20.8%
19,NC(=S)N=Nc1c(O)n(CCCl)c2ccc(Cl)cc12,9.1%
20,COC(=O)[C@@]1(Cc2ccc(OC)cc2)[C@H]2c3cc(C(=O)N4CCCC4)n(CCO)c3C[C@H]2CN1C(=O)c1ccccc1,-34.9%
21,CN(C)CCSc1nc(-c2ccccc2)nc2c1COC(C)(C)C2,-69.1%
22,Cn1cccc1-c1nc2ccc(NC(=O)c3cccs3)cc2[nH]1,-53.3%
23,CN1CCc2c(c3ccccc3n2Cc2ccccc2)C1.Cl,-71.2%
24,Cc1cnc(C(=O)N2CCCC(C(=O)c3ccc(C(C)(C)C)cc3)C2)cn1 (centres unmarked),-20.7%
25,CCOCCCNC(=O)c1c(C)c(C(=O)OCC)n(C)c1C,15.3%
